This is an account of results in PubChem BioAssay.

Results with a measured potency or affinity are listed apart. Activity calls are given as the source filed them.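 Rule for the calls: active = dose-response curve with midpoint inside the tested range, moderate steepness, significant amplitude and little compound fluorescence or bead-attachment interference; inactive = the rest.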

For this test, the target named is GTPase HRas (Homo sapiens) (UniProt P01112). Description: activated Ras mutant GTP binding inhibitors, dose response, biochemical, multiplex bead flow cytometry (AID 1341).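 Note: GST-tagged constitutively activated Ras mutant immobilized on beads and multiplexed with other GTPases.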 Conditions: bead-based flow cytometry, Bodipy-FL-GTP binding; series mostly up to 100 µM.
As to `CCOc1cc(/C=N/NC(=O)CSc2cccc3cccnc23)ccc1O`, the compound was called inactive. To `CCCCNc1nc(=S)[nH]c2cc(OC)c(OC)cc12` belongs “inactive”; to `CSc1nc2ccc(NC(=O)C3CC(=O)N(Cc4ccco4)C3)cc2s1` (stereo not given), “inactive”.

As to `CN1CCN(c2ccccc2NC(=O)c2ccc(-c3cccc([N+](=O)[O-])c3)o2)CC1`, the call was inactive. To `COc1ccc(CNc2nc3c(c(=O)n(Cc4ccc(Cl)cc4)c(=O)n3C)n2C)cc1` belongs “inactive”; to `Cc1ccc(-c2noc(CN3C(C)CCCC3C)n2)cc1` (stereo not given), “inactive”.

As to `O=C(COc1ccccc1/C=C\c1[nH]c(=O)[nH]c(=O)c1[N+](=O)[O-])Nc1ccccc1`, the compound was called inactive. Regarding `Oc1ccc(C2=Nn3c(nnc3-c3ccco3)SC2)cc1O`, the compound was classed as inactive. To `Cc1ccc(OCc2ccc(C(=O)O)o2)cc1C` belongs “inactive”; to `C=CCn1c(-c2csc(-c3ccc(Cl)cc3)n2)n[nH]c1=S`, “inactive”; to `O=C(O)COc1ccccc1/C=N/Nc1ccc(S(=O)(=O)Nc2ccc(Cl)cc2)cc1[N+](=O)[O-]`, “inactive”. To `O=C1c2ccccc2C(=O)N1CCCCN(C(=O)c1cc2ccccc2oc1=O)c1ccc(Cl)cc1` belongs “inactive”; to `Cn1c(SCC(=O)Nc2cc(C(C)(C)C)nn2-c2ccccc2)nc2ccccc21`, “inactive”; to `CCCCCCNc1cc2n(c(=O)n1)CCc1cc(OC)c(OC)cc1-2`, “inactive”. To `Nc1c([N+](=O)[O-])cc(-c2cnc[nH]2)cc1[N+](=O)[O-]` belongs “inactive”.

Regarding `CC(=O)Oc1cccc(C#CC(=O)c2ccc([N+](=O)[O-])cc2)c1`, the compound was classed as inactive.

Regarding `CCc1nnc(NC(=O)CCC(=O)N2CCN(c3ccccn3)CC2)s1`, the outcome was inactive. To `CC(=O)OC(C(=O)NC1CCCCC1)c1ccc(Cl)cc1` (stereo not given) belongs “inactive”. For `CCN1C(=O)/C(=C/C=C2/Sc3ccc4ccccc4c3N2CCO)SC1=S`, the outcome was inactive.

As to `CCN1CCN(c2nc3c(c(=O)n(C)c(=O)n3C)n2Cc2cccc3ccccc23)CC1`, the compound was called inactive. To `O=C(O)c1cc2ccccc2nc1OCCc1ccccc1` belongs “inactive”. To `C=CCc1ccccc1OCc1cccc(C(=O)O)c1` belongs “inactive”. To `O=[N+]([O-])c1ccc(/C=C/C2=NN(c3ccccc3)C(c3ccco3)C2)cc1` (stereo not given) belongs “inactive”. As for `N=c1oc2ccc3ccccc3c2cc1-c1nc(-c2ccccc2)cs1`, the outcome was inactive. To `N#CC(C#N)=C(Nc1ccc(F)cc1)SCc1cccc(Br)c1` belongs “inactive”; to `N#C/C(=C\c1ccc(-c2ccc(C(=O)O)cc2)o1)c1nc2ccccc2[nH]1`, “inactive”; to `CCN(CC)S(=O)(=O)c1ccc2c(c1)c(=O)c(C(=O)N1CCc3ccccc3C1)cn2C`, “inactive”. As to `CCOC(=O)C1=NN(c2ccc(C)cc2)CC1C(=O)OC` (stereo not given), the compound was called inactive.

On to `O=C(NC1CCCCC1)C(c1ccco1)N(Cc1ccco1)C(=O)c1ccco1` (stereo not given), for which the call was inactive. To `C=C(C)COc1ccc(-c2n[nH]c(C)c2-c2ccc(Br)cc2)c(O)c1` belongs “inactive”; to `O=S(=O)(Cc1ccccc1)c1ccccc1-c1nnc(-c2ccccc2)o1`, “inactive”.

`CCOC(=O)Cn1nnnc1CN(Cc1cccs1)Cc1cc2cc(C)ccc2[nH]c1=O`: the compound was classed as inactive.

As to `CC(=O)Nc1ccc(NC(=O)CCn2nnc3ccccc32)cc1`, the compound was called inactive. To `COc1ccc(CNc2nc3ccccc3n2Cc2ccc(C)cc2)cc1OC` belongs “inactive”; to `O=C(O)c1ccccc1C(=O)OCc1ccc(F)cc1F`, “inactive”; to `COc1ccc2oc(COc3ccccc3)c(C(=O)O)c2c1`, “inactive”.

Regarding `CCOc1ccc(-n2c(-c3ccco3)n[nH]c2=S)cc1`, the compound was classed as inactive. To `OC(c1ccc(OCc2ccccc2)cc1)c1nnc(-c2ccccc2)o1` (stereo not given) belongs “inactive”. To `COc1ccc(-c2c3c(nc4sc5c(=O)[nH]c(C)nc5c24)CCC3)cc1` belongs “inactive”; to `O=C(COc1ccccc1-c1ccccc1)N/N=C/c1ccncc1`, “inactive”.
